# Screening results: PubChem, National Center for Advancing Translational Sciences (NCATS)
# VDR inh – Inhibitors of the vitamin D receptor (VDR): qHTS; 400,000 tested, 0.93% active; Vitamin D3 receptor (Homo sapiens), P11473; VDR-SRC2-3 peptide fluorescence polarization, 2 h; Potency, µM, without a hit: max response, negative = inhibition, hits mostly inhibitors
# Target sequence (P11473 whole entry, looked up): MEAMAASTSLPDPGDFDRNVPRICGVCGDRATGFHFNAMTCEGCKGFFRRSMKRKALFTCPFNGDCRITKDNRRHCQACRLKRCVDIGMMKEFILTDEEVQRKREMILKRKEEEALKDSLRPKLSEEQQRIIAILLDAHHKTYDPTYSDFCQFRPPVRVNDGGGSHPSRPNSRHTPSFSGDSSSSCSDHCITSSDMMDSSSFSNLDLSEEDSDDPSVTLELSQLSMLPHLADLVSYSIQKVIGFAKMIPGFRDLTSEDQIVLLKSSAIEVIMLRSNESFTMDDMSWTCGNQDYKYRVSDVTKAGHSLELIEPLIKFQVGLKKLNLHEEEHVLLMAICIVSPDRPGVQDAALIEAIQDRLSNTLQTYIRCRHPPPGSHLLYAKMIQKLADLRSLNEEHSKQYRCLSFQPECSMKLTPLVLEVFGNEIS
#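 FP read-out; VDR + SRC2-3 coactivator peptide; 23 nl compound by pintool; 2 h RT incubation; reagents held at 4 deg C, protected from light.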
# DT40 TDP1 no CPT – qHTS for Inhibitors of human tyrosyl-DNA phosphodiesterase 1 (TDP1): qHTS in cells in absence of CPT. AID 686978, 2013. DT40 Tdp1-/- hTDP1 cells, no CPT, ATP luminescence, 48 h. 420,000 tested, 15% active. Potency, µM (doses to about 46.2 µM), for the others: at the highest dose activity change, negative = growth inhibition, usual class: inhibitors; note: nearly all actives have a fitted effect of over 55% in size
#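 Compound effects on proliferation are scored in DT40 Tdp1-/-;hTDP1 cells in the absence of CPT. ATP levels (CellTiter-Glo luminescence) are recorded after a ≥48 hr, 37 °C incubation.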
# PLK1 PBD block – qHTS for Inhibitors of PLK1-PDB (polo-like kinase 1 - polo-box domain): Primary Screen. Plk1 PBD binding of FITC phosphopeptide, fluorescence polarization. Potency, µM, inactives show max response, negative = inhibition, actives largely listed as inhibitors. 360,000 tested, 2.8% active. AID 720504, 2013; note: series mostly up to about 57 µM; nearly all actives have a fitted effect of over 65% in size
# GCN5L2 inh – qHTS Assay for Inhibitors of GCN5L2; 390,000 tested, 0.21% active; AID 504327, 2011; Potency, µM (doses to about 58.9 µM), without a hit: at the top dose activity change, negative = inhibition, actives largely listed as inhibitors; GCN5L2 HAT assay, ThioGlo1 CoA-SH fluorescence
#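 Fluorescence readout, Ex340nm/Em540nm: ThioGlo1 (50uM final) reacts with free CoA thiol released as 20nM GCN5L2 acetylates H3(1-25) peptide (75uM) using acetyl-CoA (70uM). Compound and enzyme sat 15 min beforehand; 20 min room-temperature reaction.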
# DT40 TDP1 CPT – qHTS for Inhibitors of human tyrosyl-DNA phosphodiesterase 1 (TDP1): qHTS in cells in presence of CPT; 420,000 tested, 12% active; AID 686979, 2013; Potency, µM (highest dose often 46.2 µM), inactives show at the top dose activity change, negative = growth inhibition, actives largely listed as inhibitors; chicken DT40 Tdp1-/-;hTDP1 cells + 20 nM CPT, ATP luminescence, 48 h; note: nearly all actives have a fitted effect of over 55% in size
#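 Chicken DT40 Tdp1-/- cells stably complemented with human TDP1 were seeded at 400 cells/well in medium containing 20 nM camptothecin, exposed to pin-transferred compounds, and grown at 37 °C for at least 48 hr. Viability was read as ATP luminescence.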
# TDP1 block – qHTS Assay for Inhibitors of Tyrosyl-DNA Phosphodiesterase (TDP1); Potency, µM (series often up to 130 µM), for the others: top-dose activity change, negative = inhibition, hits mostly inhibitors; AID 485290, 2010; 350,000 tested, 0.28% active; Tyrosyl-DNA phosphodiesterase 1 (Homo sapiens), Q9NUW8; recombinant TDP1, AlphaScreen DNA substrate cleavage; note: nearly all actives have a fitted effect of over 40% in size
#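 E. coli-derived human Tdp1, 1 nM final. Cpd preinc 15 min RT; substrate 15 nM final, 5 min RT; AS bead mix 10 ug/ml final, 10 min RT. Signal loss = tyrosine-FITC cleavage. No-enzyme wells = max signal.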
# TbPYK confirm – qHTS of Trypanosoma Brucei Inhibitors: Confirmatory Assay for Cherry-picked Compounds. shares compounds with PLK1 PBD block. 890 tested, 67% active. Potency, µM (titrated, usually from 76.9 µM), for inactives: at the top dose activity change, negative = inhibition, hits mostly inhibitors. recombinant TbPYK, Kinase-Glo ATP luminescence; note: nearly all actives have a fitted effect of over 70% in size
# TbPYK orthogonal – qHTS of Trypanosoma Brucei Inhibitors: Orthogonal Assay for Cherry-picked Compounds | recombinant TbPYK, ADP-Glo luminescence, 60 min | shares compounds with PLK1 PBD block | 890 tested, 62% active | Potency, µM (series often up to 76.9 µM), for inactives: at the top dose activity change, negative = inhibition, hits mostly inhibitors; note: nearly all actives have a fitted effect of over 75% in size
# * hit, by the source's call; ? = inconclusive; · = no result given; [ ] = another dose, or the depositor's remark. Hits are enriched below; roughly 18% of the tested compounds scored in any of these assays. Calls come from the whole dose curve; as a rule, active = well fitted curve in the direction sought with a large enough effect; inconclusive = small, poorly fitted or top-dose-only effect, or another doubt; inactive = no such curve, though single readings can be large; an effect the other way counts as inactive or inconclusive. % is set by controls: 0 for no effect and ±100 for the full control effect; potency is the fitted concentration of half-maximal effect.
SMILES,VDR inh,DT40 TDP1 no CPT,PLK1 PBD block,GCN5L2 inh,DT40 TDP1 CPT,TDP1 block,TbPYK confirm,TbPYK orthogonal
CCN1CCN(c2cn[nH]c(=O)c2Cl)CC1,7.6%,3.6%,-28.2%,-0.8%,2.2%,-5.1%,·,·
CCN1CCN(c2ccc([N+](=O)[O-])cc2C=C2C(=O)NC(=O)NC2=O)CC1,?,-30.0%,10.6µM*,-2.3%,-29.8%,-2.8%,20µM*,?
COc1cc(C=C2C(=O)NC(=O)NC2=O)cc(OC)c1OC,?,-0.8%,10.6µM*,-0.5%,-2.7%,·,14.1µM*,28.2µM*
CCN1C(=O)/C(=C/c2ccc3c(c2)CCN3CCCCl)C(=O)NC1=S,-4.6%,23.1µM*,1.5µM*,?,?,5.6%,?,?
O=c1[nH]c(=S)n(Cc2ccco2)c(O)c1C=NCc1cccs1,1.4%,4.0%,-26.0%,-8.7%[0.501 µM],-16.7%,-5.1%,?,-28.8%
COc1cc(C(=O)O)cc(OC)c1OC,-9.3%,-4.7%,-0.5%,·,-2.0%,·,·,·
